Data as given in PubChem BioAssay AID1159580 (chemical genetic matrix, 2015).
Out of some 5,500 compounds screened, about 2,000 (36%) were called active. Inconclusive results (about 18%) are left out. No stated cut-off is given here; in the data, active means normalized growth mostly below about 0.91 (no sharp cut-off); inconclusive means no clear call, values can overlap the other calls; inactive means mostly above about 0.92. Some of the results follow.

Assay: chemical genetic growth profiling, strain panel (AID 1159580);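 further: tested at 20 µM; growth read once vehicle control cultures reached saturation at 30 °C; 1 = growth at the plate median or of vehicle wells; lower values mean less growth of the strain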
Settings: growth OD

Measured: normalized growth

C#C[C@]1(O)CCC2C3CCC4=C(CCC(=O)C4)C3CC[C@@]21C (some centres undefined)
inactive: S. cerevisiae deletion strains, locus YJR075W, strain HOC1, hits give low values 1.02 | S. cerevisiae deletion strains, locus YKL009W, strain mrt4, hits give low values 0.974 | S. cerevisiae deletion strains, locus YKL068W, hits give low values 1.01 | S. cerevisiae deletion strains, locus YKL085W, strain MDH1 (second series), hits give low values 1.01 | S. cerevisiae deletion strains, locus YKL085W, strain MDH1, hits give low values 1.01 | S. cerevisiae deletion strains, locus YKL160W, strain elf1, hits give low values 0.998 | S. cerevisiae deletion strains, locus YKL190W, strain CNB1, hits give low values 1.04 | S. cerevisiae deletion strains, locus YKR001C, strain vps1, hits give low values 1.01 | S. cerevisiae deletion strains, locus YKR026C, strain gcn3, hits give low values 0.986 | S. cerevisiae deletion strains, locus YKR091W, strain srl3, hits give low values 0.982 | S. cerevisiae deletion strains, locus YLL001W, strain dnm1, hits give low values 1 | S. cerevisiae deletion strains, locus YLL026W, hits give low values 0.994 | S. cerevisiae deletion strains, locus YLL041C, strain sdh2, hits give low values 0.977 | S. cerevisiae deletion strains, locus YLR027C, strain aat2, hits give low values 0.983 | S. cerevisiae deletion strains, locus YLR039C, strain RIC1, hits give low values 0.911 | S. cerevisiae deletion strains, locus YLR058C, strain SHM2, hits give low values 1.01 | S. cerevisiae deletion strains, locus YLR102C, strain apc9, hits give low values 1.01 | S. cerevisiae deletion strains, locus YLR113W, strain HOG1, hits give low values 0.852 | S. cerevisiae deletion strains, locus YLR221C, strain rsa3, hits give low values 0.96 | S. cerevisiae deletion strains, locus YLR258W, strain gsy2, hits give low values 0.973 | S. cerevisiae deletion strains, locus YLR262C, strain YPT6, hits give low values 0.868 | S. cerevisiae deletion strains, locus YLR268W, strain sec22, hits give low values 0.959 | S. cerevisiae deletion strains, locus YLR320W, strain mms22, hits give low values 0.963 | S. cerevisiae deletion strains, locus YLR330W, strain CHS5, hits give low values 1.02 | S. cerevisiae deletion strains, locus YLR342W, strain FKS1 (second series), hits give low values 0.953 | S. cerevisiae deletion strains, locus YLR342W, strain FKS1, hits give low values 0.968 | S. cerevisiae deletion strains, locus YLR357W, strain rsc2, hits give low values 1.03 | S. cerevisiae deletion strains, locus YLR370C, strain arc18, hits give low values 0.97 | S. cerevisiae deletion strains, locus YLR371W, strain rom2, hits give low values 1 | S. cerevisiae deletion strains, locus YLR384C, strain iki3, hits give low values 0.974 | S. cerevisiae deletion strains, locus YLR418C, strain cdc73, hits give low values 0.961 | S. cerevisiae deletion strains, locus YML016C, strain PPZ1, hits give low values 1.01 | S. cerevisiae deletion strains, locus YML032C, strain rad52, hits give low values 0.975 | S. cerevisiae deletion strains, locus YML120C, strain ndi1, hits give low values 0.97 | S. cerevisiae deletion strains, locus YML124C, strain tub3, hits give low values 1.01 | S. cerevisiae deletion strains, locus YMR058W, strain fet3, hits give low values 0.963 | S. cerevisiae deletion strains, locus YMR078C, strain ctf18, hits give low values 1 | S. cerevisiae deletion strains, locus YMR125W, strain sto1, hits give low values 1.01 | S. cerevisiae deletion strains, locus YMR129W, hits give low values 0.972 | S. cerevisiae deletion strains, locus YMR205C, strain PFK2, hits give low values 0.978 | S. cerevisiae deletion strains, locus YMR223W, strain ubp8, hits give low values 1.01 | S. cerevisiae deletion strains, locus YMR231W, strain pep5, hits give low values 0.981 | S. cerevisiae deletion strains, locus YMR307W, strain GAS1, hits give low values 0.989 | S. cerevisiae deletion strains, locus YNL067W, strain RPL9B, hits give low values 1.02 | S. cerevisiae deletion strains, locus YNL071W, strain lat1, hits give low values 0.963 | S. cerevisiae deletion strains, locus YNL128W, strain TEP1, hits give low values 1.03 | S. cerevisiae deletion strains, locus YNL153C, strain GIM3, hits give low values 1.03 | S. cerevisiae deletion strains, locus YNL183C, strain NPR1, hits give low values 0.919 | S. cerevisiae deletion strains, locus YNL209W, strain ssb2, hits give low values 0.989 | S. cerevisiae deletion strains, locus YNL233W, strain BNI4, hits give low values 0.998 | S. cerevisiae deletion strains, locus YNL248C, strain rpa49, hits give low values 0.96 | S. cerevisiae deletion strains, locus YNL250W, strain rad50, hits give low values 0.992 | S. cerevisiae deletion strains, locus YNL271C, strain bni1, hits give low values 0.991 | S. cerevisiae deletion strains, locus YNL298W, strain CLA4, hits give low values 0.986 | S. cerevisiae deletion strains, locus YNL307C, strain MCK1, hits give low values 0.99 | S. cerevisiae deletion strains, locus YNL322C, strain KRE1 (second series), hits give low values 0.97 | S. cerevisiae deletion strains, locus YNR049C, strain mso1, hits give low values 0.982 | S. cerevisiae deletion strains, locus YNR052C, strain pop2, hits give low values 0.992 | S. cerevisiae deletion strains, locus YOL006C, strain TOP1, hits give low values 0.931 | S. cerevisiae deletion strains, locus YOL012C, strain htz1 1.9 | S. cerevisiae deletion strains, locus YOL147C, strain pex11, hits give low values 1.01 | S. cerevisiae deletion strains, locus YOR001W, strain rrp6, hits give low values 0.936 | S. cerevisiae deletion strains, locus YOR061W, strain CKA2, hits give low values 1 | S. cerevisiae deletion strains, locus YOR069W, strain VPS5, hits give low values 1.02 | S. cerevisiae deletion strains, locus YOR070C, strain gyp1, hits give low values 1 | S. cerevisiae deletion strains, locus YOR080W, strain dia2, hits give low values 0.999 | S. cerevisiae deletion strains, locus YOR083W, strain WHI5, hits give low values 0.985 | S. cerevisiae deletion strains, locus YOR106W, strain vam3, hits give low values 0.991 | S. cerevisiae deletion strains, locus YOR136W, strain idh2, hits give low values 1 | S. cerevisiae deletion strains, locus YOR144C, strain elg1, hits give low values 1 | S. cerevisiae deletion strains, locus YOR184W, strain ser1, hits give low values 0.898 | S. cerevisiae deletion strains, locus YOR231W, strain MKK1, hits give low values 0.919 | S. cerevisiae deletion strains, locus YOR265W, strain rbl2, hits give low values 0.987 | S. cerevisiae deletion strains, locus YOR270C, strain vph1, hits give low values 0.955 | S. cerevisiae deletion strains, locus YOR290C, strain snf2, hits give low values 0.932 | S. cerevisiae deletion strains, locus YOR316C, strain cot1, hits give low values 1 | S. cerevisiae deletion strains, locus YPL051W, strain arl3, hits give low values 0.983 | S. cerevisiae deletion strains, locus YPL078C, strain atp4, hits give low values 0.93 | S. cerevisiae deletion strains, locus YPL106C, strain sse1, hits give low values 1.03 | S. cerevisiae deletion strains, locus YPL240C, strain hsp82, hits give low values 0.981 | S. cerevisiae deletion strains, locus YPL241C, strain CIN2, hits give low values 1.02 | S. cerevisiae deletion strains, locus YPL256C, strain CLN2, hits give low values 0.838 | S. cerevisiae deletion strains, locus YPR119W, strain clb2, hits give low values 1 | S. cerevisiae deletion strains, locus YPR141C, strain kar3, hits give low values 1.01 | S. cerevisiae deletion strains, locus YPR163C, strain tif3, hits give low values 1.02 | S. cerevisiae deletion strains, locus YPR167C, strain met16, hits give low values 1 | S. cerevisiae deletion strains, strain wtn01, hits give low values 0.996 | S. cerevisiae strains, strain wild type, hits give low values 1.03
active: S. cerevisiae deletion strains, locus YLR262C, strain YPT6 (second series), hits give low values 0.825
